# Reference: PubChem BioAssay (NCATS)
# Inconclusive results are not listed. Values without a mark were called inactive. Active and inactive are the calls of the source. The call rests on the fitted dose curve; in most records, active means well fitted curve in the direction sought with a large enough effect; inconclusive means small, poorly fitted or top-dose-only effect, or another doubt; inactive means no such curve, though single readings can be large; an effect the other way counts as inactive or inconclusive.
# Columns and labels:
# [1] = target: Aldehyde dehydrogenase, mitochondrial (Homo sapiens) (UniProt P05091); assay: qHTS for Inhibitors of the Aldehyde Dehydrogenase Family (ALDH2) Primary screen (AID 2061308);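 further: plate controls were vehicle for no effect and reference inhibitor for full effect; nearly all actives have a fitted effect of over 55% in size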
# [2] = target: Retinaldehyde dehydrogenase 3 (Homo sapiens) (UniProt P47895); assay: qHTS for Inhibitors of the Aldehyde Dehydrogenase Family (ALDH1A3) Primary screen (AID 2061315);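 further: plate controls were DMSO vehicle for no effect and reference inhibitor for full effect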
# [3] = target: Aldehyde dehydrogenase 1A1 (Homo sapiens) (UniProt P00352); assay: qHTS for Inhibitors of the Aldehyde Dehydrogenase Family (ALDH1A1) Confirmatory screens (AID 2061316); further: potency means the concentration at half of the fitted maximal effect; nearly all actives have a fitted effect of over 65% in size
# [4] = BET inhibitor-based combinations targeting novel dependencies in MECOM-rearranged (r) AML: SET-2 cell line (AID 2202231); details: SET-2 AML cells viability, CellTiter-Glo luminescence, 48 h; viability: stronger effect = lower value, concentration not given here; further: nearly all actives have a fitted effect of over 35% in size; further: potency means the concentration at half of the fitted maximal effect;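 on viability: plate controls were DMSO treated cells for no effect and wells without cells for full effect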
# How it was run: (§1)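 Readout: CellTiter-Glo luminescence. Exposure: 48 h, 11 concentrations, 500 cells/well. Metric: AUC and within-line Z-AUC after DMSO/empty-well normalization.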
# [5] = BET inhibitor-based combinations targeting novel dependencies in MECOM-rearranged (r) AML: OCI-AML3 cell line (AID 2202232); details: Potency: OCI-AML3 viability; further: potency means the concentration at half of the fitted maximal effect; nearly all actives have a fitted effect of over 35% in size
# How it was run: as §1
# [6] = BET inhibitor-based combinations targeting novel dependencies in MECOM-rearranged (r) AML: MV-4-11 cell line (AID 2202233); further: nearly all actives have a fitted effect of over 45% in size; further: potency means the concentration at half of the fitted maximal effect
# How it was run: (§2)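 Seeding density was 500 cells/well, and drug exposure lasted 48 hr under standard culture conditions. Read-out used CellTiter-Glo reagent with a 15 min room-temperature incubation before luminescence measurement; AUC and Z-AUC summarize the normalized responses.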
# [7] = BET inhibitor-based combinations targeting novel dependencies in MECOM-rearranged (r) AML: HNT-34 cell line (AID 2202234); further: nearly all actives have a fitted effect of over 35% in size; further: potency means the concentration at half of the fitted maximal effect
# How it was run: as §2
# [8] = BET inhibitor-based combinations targeting novel dependencies in MECOM-rearranged (r) AML: UCSD-AML1 cell line (AID 2202235); further: nearly all actives have a fitted effect of over 40% in size; further: potency means the concentration at half of the fitted maximal effect
# How it was run: as §2
# [9] = BET inhibitor-based combinations targeting novel dependencies in MECOM-rearranged (r) AML: AML-191 cell line (AID 2202236; further: nearly all actives have a fitted effect of over 35% in size; further: potency means the concentration at half of the fitted maximal effect)
# How it was run: as §1
# [10] = BET inhibitor-based combinations targeting novel dependencies in MECOM-rearranged (r) AML: AML-194 cell line (AID 2202237; further: nearly all actives have a fitted effect of over 40% in size; further: potency means the concentration at half of the fitted maximal effect)
# How it was run: as §1
SMILES,Potency [1],Potency [2],Potency [3],viability [4],Potency [5],Potency [6],Potency [7],Potency [8],Potency [9],Potency [10],Potency [4]
O=C(O)c1cccc(S(=O)(=O)N2CCN(S(=O)(=O)c3ccc4c(c3)OCCO4)CC2)c1,inactive,inactive,,,,,,,,,
CN(C)c1cccc(-c2nccc(N3CCC(C(N)=O)CC3)n2)c1,inactive,inactive,,,,,,,,,
Cc1ccc(S(=O)(=O)Nc2cnccc2C(=O)Nc2ccc(-n3cncn3)cc2)cc1,inactive,inactive,,,,,,,,,
CC(=O)c1ccc(N2CCN(S(=O)(=O)c3ccc4c(c3)OCC(=O)N4)CC2)cc1,inactive,inactive,,,,,,,,,
Cc1ccc(N[S+](=O)([O-])c2cc3c(cc2NC2CC2)NC(=O)CC3)cc1C,inactive,inactive,28.3 µM (active),,,,,,,,
CCCCCCCCCCCCCCCCOCCCOP(=O)(O)COC(CO)Cn1ccc(N)nc1=O (configuration not stated),inactive,inactive,,118%,20.9 µM (active),inactive,inactive,10.5 µM (active),inactive,inactive,
Cc1ccc(C(=O)Nc2ccc(CN3CCN(C)CC3)c(C(F)(F)F)c2)cc1C#Cc1cnc2[nH]ncc2c1,inactive,inactive,,,0.934 µM (active),0.0023 µM (active),,0.105 µM (active),0.0934 µM (active),0.148 µM (active),4.17 µM (active)
NC[C@@](O)(c1ccc(Cl)cc1)c1ccc(-c2cn[nH]c2)cc1,inactive,inactive,,,5.25 µM (active),4.68 µM (active),4.17 µM (active),9.34 µM (active),7.42 µM (active),6.61 µM (active),7.42 µM (active)
Cc1cc(-c2nc3cc(F)ccc3s2)ccc1NC(=O)[C@@H](N)CCCCN,inactive,inactive,,,14.8 µM (active),13.2 µM (active),8.33 µM (active),14.8 µM (active),16.6 µM (active),16.6 µM (active),13.2 µM (active)
CN(C)c1cccc(N2CCN(c3nn4c(=O)c5ccccc5nc4s3)CC2)c1,inactive,inactive,10.1 µM (active),,,,,,,,
COCCNCc1ccc(-c2cc3nccc(Oc4ccc(NC(=S)NC(=O)Cc5ccc(F)cc5)cc4F)c3s2)nc1,inactive,inactive,,,2.63 µM (active),0.132 µM (active),,2.95 µM (active),2.35 µM (active),2.63 µM (active),4.68 µM (active)
Cc1cc(C)nc(NC(=S)N2CCN(c3cc(Cl)cc(Cl)n3)CC2)c1,inactive,inactive,3.57 µM (active),,,,,,,,
C[C@H]1[C@@H](OC(=O)CCC(=O)O)O[C@@H]2O[C@@]3(C)CC[C@@H]4[C@H](C)CC[C@@H]1[C@@]24OO3,inactive,inactive,,,4.17 µM (active),1.66 µM (active),,8.33 µM (active),5.25 µM (active),9.34 µM (active),3.72 µM (active)
COc1cc(-c2cc(-c3ccc(N4CCNCC4)cc3)cnc2C)cc(OC)c1OC,inactive,inactive,,104%,8.33 µM (active),,,,,,
Cc1cc(C(=O)Nc2cc(Nc3ccc4c(/C=C/c5ccccn5)n[nH]c4c3)ccc2F)n(C)n1,inactive,inactive,,,18.6 µM (active),16.6 µM (active),7.42 µM (active),6.61 µM (active),16.6 µM (active),,18.6 µM (active)
Nc1[nH]nc2nnc(-c3c(-c4ccccc4)nn4ccccc34)cc12,inactive,inactive,,111%,14.8 µM (active),10.5 µM (active),,inactive,18.6 µM (active),inactive,
CCN1CCN(Cc2ccc(NC(=O)c3ccc(C)c(/C=C/c4cnc5[nH]ccc5c4OC)c3)cc2C(F)(F)F)CC1,inactive,inactive,,,5.25 µM (active),0.186 µM (active),0.209 µM (active),2.95 µM (active),2.95 µM (active),2.95 µM (active),5.9 µM (active)
O=C1Nc2ccccc2/C1=C/c1cc(Cl)c(O)c(Cl)c1,inactive,inactive,17.9 µM (active),,,,,,,,
COC(=O)N[C@@H](C)CNc1nccc(-c2cn(C(C)C)nc2-c2cc(Cl)cc(NS(C)(=O)=O)c2F)n1,inactive,inactive,,,1.66 µM (active),2.35 µM (active),,,1.66 µM (active),2.09 µM (active),2.63 µM (active)
